# Values joined by “and” are separate entries in the source; they are usually repeats but may differ in a detail not shown here. Equal values may be shown once. Records with an inconclusive call do not appear. Some structures have more than one record in an assay (separate samples or runs), and their calls can disagree. Active and inactive are the calls of the source. How the source made its calls, unless noted: active means hit-call score of the fitted dose curve at least 0.9, where 1 is the maximum; inconclusive means response in the unintended direction; inactive means score below 0.9.
# Key:
# [1] = target: Bile acid receptor (Homo sapiens) (UniProt Q96RI1); assay: ATG_IR1_CIS: Attagene CIS-FACTORIAL HepG2 Assay for human Nuclear Receptor Subfamily 1 Group H Member 4 (NR1H4), IR1 submotif (AID 2282946; active means hit-call score of the fitted dose curve at least 0.9, where 1 is the maximum; inactive means score below 0.9); conditions: IR1 reporter transcription, actives raise or lower the signal
# Chain of Bile acid receptor (Homo sapiens) (Q96RI1 whole entry, looked up): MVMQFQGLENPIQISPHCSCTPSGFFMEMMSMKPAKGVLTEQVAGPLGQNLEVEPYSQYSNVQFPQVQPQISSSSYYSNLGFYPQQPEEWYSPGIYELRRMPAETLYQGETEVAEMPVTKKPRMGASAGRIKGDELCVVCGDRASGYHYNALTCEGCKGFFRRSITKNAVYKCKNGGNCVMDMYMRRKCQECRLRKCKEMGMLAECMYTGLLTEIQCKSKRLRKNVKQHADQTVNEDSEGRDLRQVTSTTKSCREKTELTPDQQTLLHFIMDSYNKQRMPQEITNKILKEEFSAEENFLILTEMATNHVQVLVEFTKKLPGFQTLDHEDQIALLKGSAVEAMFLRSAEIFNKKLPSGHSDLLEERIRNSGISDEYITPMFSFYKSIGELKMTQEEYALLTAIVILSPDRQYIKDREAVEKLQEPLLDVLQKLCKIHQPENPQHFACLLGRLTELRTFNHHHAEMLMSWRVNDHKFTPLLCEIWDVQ
# In short: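 Transient MRTU transfection, HepG2; 24 h dosing; RNA → RT-PCR → 6-FAM primer extension → HpaI digest → capillary electrophoresis fluorescence. Gain/loss of signal fitted relative to DMSO.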
# [2] = ATG_PPRE_CIS: Attagene CIS-FACTORIAL HepG2 Assay for human Peroxisome Proliferator-activated Response Element (PPRE) (AID 2282958; active means hit-call score of the fitted dose curve at least 0.9, where 1 is the maximum; inactive means score below 0.9); conditions: HepG2 PPRE cis-element reporter, Attagene transcription factor profiling; actives raise or lower the signal
# In short: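 Cells are first transfected transiently with the multiplexed reporter library, then dosed for 24 h. Total RNA is reverse-transcribed, amplified, fluorescently end-labeled and HpaI-cut before capillary electrophoresis; activity is fitted bidirectionally against DMSO controls.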
# [3] = target: Nuclear receptor subfamily 1 group I member 3 (Homo sapiens) (UniProt Q14994); assay: ATG_CAR_TRANS: Attagene TRANS-FACTORIAL HepG2 Assay for human Constitutive Androstane Receptor (CAR) (AID 2282969); conditions: HepG2 Attagene TRANS-FACTORIAL CAR reporter;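 further: activators raise reporter mRNA above DMSO so AC50 marks induction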
# Chain of Nuclear receptor subfamily 1 group I member 3 (Homo sapiens) (Q14994 whole entry, looked up, the tested form may be a part): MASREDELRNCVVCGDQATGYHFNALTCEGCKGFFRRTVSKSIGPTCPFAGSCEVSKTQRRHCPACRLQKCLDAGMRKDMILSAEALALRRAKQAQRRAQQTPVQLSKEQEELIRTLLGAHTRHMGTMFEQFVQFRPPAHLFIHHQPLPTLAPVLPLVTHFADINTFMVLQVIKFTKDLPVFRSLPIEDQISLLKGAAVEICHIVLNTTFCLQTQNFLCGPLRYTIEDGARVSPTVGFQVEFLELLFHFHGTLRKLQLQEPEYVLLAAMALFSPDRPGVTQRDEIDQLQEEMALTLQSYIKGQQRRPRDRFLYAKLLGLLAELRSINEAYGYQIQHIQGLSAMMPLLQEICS
# In short: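 HepG2 cells transiently transfected with multiplexed GAL4-UAS reporter units expressing chimeric NR-Gal4 proteins; compound exposure 24 h. Reporter mRNA measured by RT-PCR, 6-FAM labelling, HpaI digestion and capillary electrophoresis; gain-of-signal fitted against DMSO baseline.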
# [4] = target: Glucocorticoid receptor (Homo sapiens) (UniProt P04150); assay: ATG_GR_TRANS: Attagene TRANS-FACTORIAL HepG2 Assay for human Glucocorticoid Receptor (GR) (AID 2282978); conditions: HepG2 Attagene TRANS GR reporter, mRNA transcription;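 further: activators score as hits since higher reporter transcript over DMSO is fitted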
# Chain of Glucocorticoid receptor (Homo sapiens) (P04150 whole entry, looked up, the tested form may be a part): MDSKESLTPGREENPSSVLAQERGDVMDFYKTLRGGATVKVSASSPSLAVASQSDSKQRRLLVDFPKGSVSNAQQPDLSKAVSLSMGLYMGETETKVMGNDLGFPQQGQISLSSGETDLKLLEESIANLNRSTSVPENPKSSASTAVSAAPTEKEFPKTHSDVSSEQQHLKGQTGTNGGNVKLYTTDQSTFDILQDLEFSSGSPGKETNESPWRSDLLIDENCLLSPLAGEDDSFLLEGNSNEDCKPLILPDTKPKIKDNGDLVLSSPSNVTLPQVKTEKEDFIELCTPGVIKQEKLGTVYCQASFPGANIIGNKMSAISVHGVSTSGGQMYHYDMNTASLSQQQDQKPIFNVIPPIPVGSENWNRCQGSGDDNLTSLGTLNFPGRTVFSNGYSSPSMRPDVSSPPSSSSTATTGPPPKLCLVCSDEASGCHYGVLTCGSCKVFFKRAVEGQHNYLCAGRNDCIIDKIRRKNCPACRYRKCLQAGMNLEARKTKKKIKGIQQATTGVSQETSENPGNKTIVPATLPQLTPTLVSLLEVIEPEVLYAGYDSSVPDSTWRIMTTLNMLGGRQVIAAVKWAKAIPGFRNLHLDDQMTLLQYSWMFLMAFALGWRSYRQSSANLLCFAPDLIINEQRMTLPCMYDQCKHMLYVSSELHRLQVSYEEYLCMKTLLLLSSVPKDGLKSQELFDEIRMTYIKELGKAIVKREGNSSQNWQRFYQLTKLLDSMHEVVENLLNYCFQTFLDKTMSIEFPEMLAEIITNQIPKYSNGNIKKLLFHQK
# In short: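 In this trans-factorial format, exogenous NR-GAL4 chimeric proteins in transfected HepG2 cells regulate GAL4-UAS reporter transcription. After 24 h treatment, reporter mRNA induction relative to DMSO is read by RT-PCR and capillary electrophoresis.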
# [5] = target: Oxysterols receptor LXR-beta (Homo sapiens) (UniProt P55055); assay: ATG_LXRb_TRANS: Attagene TRANS-FACTORIAL HepG2 Assay for human Liver X Receptor beta (LXRb) (AID 2282981); conditions: HepG2 Attagene TRANS GAL4-LXRb reporter, mRNA
# Chain of Oxysterols receptor LXR-beta (Homo sapiens) (P55055 whole entry, looked up, the tested form may be a part): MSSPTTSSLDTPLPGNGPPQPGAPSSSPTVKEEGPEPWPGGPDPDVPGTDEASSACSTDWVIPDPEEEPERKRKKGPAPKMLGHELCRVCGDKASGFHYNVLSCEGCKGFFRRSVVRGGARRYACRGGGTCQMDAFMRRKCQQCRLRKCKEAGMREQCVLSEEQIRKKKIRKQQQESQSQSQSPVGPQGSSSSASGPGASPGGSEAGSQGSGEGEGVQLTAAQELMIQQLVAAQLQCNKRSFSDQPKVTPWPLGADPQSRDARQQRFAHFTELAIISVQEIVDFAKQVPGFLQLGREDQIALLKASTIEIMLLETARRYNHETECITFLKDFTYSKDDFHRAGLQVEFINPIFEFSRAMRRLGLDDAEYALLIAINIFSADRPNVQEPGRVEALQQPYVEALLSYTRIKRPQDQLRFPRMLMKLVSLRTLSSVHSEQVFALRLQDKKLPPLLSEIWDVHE
# In short: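 In this TRANS format, exogenous chimeric NR-Gal4 protein activity, not endogenous factors, drives reporter expression in transfected human HepG2 cells. Exposure lasted 24 h; reporter mRNA was read by fluorescent capillary electrophoresis.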
# [6] = target: Cellular tumor antigen p53 (Homo sapiens) (UniProt P04637); assay: ATG_p53_CIS: Attagene CIS-FACTORIAL HepG2 Assay for human p53 Transcription Factor (AID 2282994; active means hit-call score of the fitted dose curve at least 0.9, where 1 is the maximum; inactive means score below 0.9); conditions: HepG2 p53 cis-element reporter, Attagene mRNA; actives raise or lower the signal
# Chain of Cellular tumor antigen p53 (Homo sapiens) (P04637 whole entry, looked up): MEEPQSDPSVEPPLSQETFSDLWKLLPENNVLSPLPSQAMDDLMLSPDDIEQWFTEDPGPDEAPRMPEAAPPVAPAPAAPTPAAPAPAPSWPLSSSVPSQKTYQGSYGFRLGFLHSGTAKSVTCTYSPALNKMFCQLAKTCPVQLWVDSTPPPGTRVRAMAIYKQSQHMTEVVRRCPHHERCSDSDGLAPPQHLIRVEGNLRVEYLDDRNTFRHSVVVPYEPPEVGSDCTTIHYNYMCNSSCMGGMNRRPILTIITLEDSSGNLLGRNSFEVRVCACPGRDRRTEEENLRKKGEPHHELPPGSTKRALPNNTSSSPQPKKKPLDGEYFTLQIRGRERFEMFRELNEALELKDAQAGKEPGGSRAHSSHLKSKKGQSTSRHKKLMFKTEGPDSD
# In short: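 HepG2 cells transiently transfected with cis-regulated multiple reporter transcription units, dosed 24 h. Reporter mRNA measured by RT-PCR, 6-FAM primer extension, HpaI digestion and capillary electrophoresis; bidirectional fit relative to DMSO.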
# [7] = target: human Peroxisome Proliferator-activated Receptor delta (PPARd), PPARD (gene 5467) (UniProt Q03181); assay: ATG_PPARd_TRANS: Attagene TRANS-FACTORIAL HepG2 Assay for human Peroxisome Proliferator-activated Receptor delta (PPARd) (AID 2283002)
# Chain of human Peroxisome Proliferator-activated Receptor delta (PPARd), PPARD (gene 5467) (Q03181 whole entry, looked up, the tested form may be a part): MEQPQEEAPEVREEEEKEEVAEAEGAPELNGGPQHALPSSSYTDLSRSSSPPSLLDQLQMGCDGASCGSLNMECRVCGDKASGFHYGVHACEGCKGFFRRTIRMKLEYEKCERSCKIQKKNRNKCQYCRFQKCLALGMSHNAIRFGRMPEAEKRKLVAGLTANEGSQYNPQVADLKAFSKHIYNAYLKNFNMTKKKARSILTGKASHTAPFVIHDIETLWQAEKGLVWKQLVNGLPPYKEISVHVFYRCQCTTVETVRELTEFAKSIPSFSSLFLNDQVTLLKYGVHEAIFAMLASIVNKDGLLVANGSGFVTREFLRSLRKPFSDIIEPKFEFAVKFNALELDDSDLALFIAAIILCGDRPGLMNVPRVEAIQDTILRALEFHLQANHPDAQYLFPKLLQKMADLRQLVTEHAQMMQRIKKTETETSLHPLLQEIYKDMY
# In short: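 HepG2 cells transiently transfected with multiplexed GAL4-UAS reporter units and exogenous chimeric NR-Gal4 proteins; 24 h compound exposure. Reporter mRNA measured by RT-PCR, 6-FAM labelling, HpaI digestion and capillary electrophoresis; gain of signal versus DMSO.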
# [8] = target: human RAR-related Orphan Receptor beta (RORb), RORB (gene 6096) (UniProt Q92753); assay: ATG_RORb_TRANS: Attagene TRANS-FACTORIAL HepG2 Assay for human RAR-related Orphan Receptor beta (RORb) (AID 2283010)
# Chain of human RAR-related Orphan Receptor beta (RORb), RORB (gene 6096) (Q92753 whole entry, looked up, the tested form may be a part): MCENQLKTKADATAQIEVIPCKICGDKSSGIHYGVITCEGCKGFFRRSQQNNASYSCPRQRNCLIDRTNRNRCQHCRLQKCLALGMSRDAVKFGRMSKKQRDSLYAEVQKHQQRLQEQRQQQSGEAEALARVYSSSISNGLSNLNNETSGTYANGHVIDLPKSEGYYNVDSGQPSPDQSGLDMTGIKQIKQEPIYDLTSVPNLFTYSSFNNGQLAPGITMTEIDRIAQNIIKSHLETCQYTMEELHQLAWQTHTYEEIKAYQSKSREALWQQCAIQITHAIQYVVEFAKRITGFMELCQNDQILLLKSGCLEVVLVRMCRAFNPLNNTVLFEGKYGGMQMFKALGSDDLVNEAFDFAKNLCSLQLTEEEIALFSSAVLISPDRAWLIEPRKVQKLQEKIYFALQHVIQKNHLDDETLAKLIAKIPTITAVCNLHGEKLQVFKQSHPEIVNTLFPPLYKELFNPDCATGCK
# In short: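 HepG2 cells transiently transfected with GAL4-UAS reporter units expressing chimeric NR-Gal4 protein; reporter mRNA measured 24 h after dosing by RT-PCR, 6-FAM labelling and capillary electrophoresis. Gain-of-signal fitted relative to DMSO baseline.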
# [9] = target: human Vitamin D Receptor (VDR), VDR (gene 7421) (UniProt P11473); assay: ATG_VDR_TRANS: Attagene TRANS-FACTORIAL HepG2 Assay for human Vitamin D Receptor (VDR) (AID 2283022)
# Chain of human Vitamin D Receptor (VDR), VDR (gene 7421) (P11473 whole entry, looked up, the tested form may be a part): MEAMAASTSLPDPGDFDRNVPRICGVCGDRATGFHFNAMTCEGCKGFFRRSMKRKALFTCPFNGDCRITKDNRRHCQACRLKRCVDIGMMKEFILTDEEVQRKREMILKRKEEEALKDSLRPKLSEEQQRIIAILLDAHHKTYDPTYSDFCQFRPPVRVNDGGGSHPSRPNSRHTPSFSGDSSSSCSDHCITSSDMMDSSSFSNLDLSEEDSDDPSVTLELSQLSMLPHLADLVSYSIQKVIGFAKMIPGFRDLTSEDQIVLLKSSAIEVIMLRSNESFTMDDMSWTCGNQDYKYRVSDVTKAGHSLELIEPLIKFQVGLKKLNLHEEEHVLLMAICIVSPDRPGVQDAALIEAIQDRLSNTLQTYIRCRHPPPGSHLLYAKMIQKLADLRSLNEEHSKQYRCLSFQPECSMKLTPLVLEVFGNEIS
# In short: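 Transactivation by an exogenous VDR-Gal4 chimera in transiently transfected HepG2 cells was measured as reporter transcript level 24 hours after chemical treatment. RT-PCR products were analysed by capillary electrophoresis and fitted in the positive direction relative to DMSO.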
# [10] = CCTE_Harrill_HTTr_Viability_MCF7: CCTE's 6-hour Cell Viability Assessment for the High-Throughput Transcriptomics (HTTr) Platform, in MCF-7 cells cultured in DMEM + 10% fetal bovine serum, Harrill Lab (AID 2284010; active means hit-call score of the fitted dose curve at least 0.9, where 1 is the maximum; inactive means score below 0.9)
# In short: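 MCF-7 cells in DMEM + 10% FBS, 384-well, exposed 6 h to an eight-point dilution series. Membrane integrity scored by high-content imaging of propidium iodide exclusion; bidirectional fit versus DMSO.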
# [11] = target: Oxysterols receptor LXR-alpha (Homo sapiens) (UniProt Q13133); assay: ATG_LXRa_TRANS: Attagene TRANS-FACTORIAL HepG2 Assay for human Liver X Receptor alpha (LXRa) (AID 2282980); conditions: HepG2 Attagene TRANS reporter, LXRa transactivation
# In short: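 Chemical-induced reporter mRNA measured by RT-PCR with fluorescent labelling and capillary electrophoresis after 24 h dosing of transiently transfected HepG2 cells expressing exogenous NR-Gal4 chimeras; increases scored against DMSO baseline.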
# [12] = ACEA_ER_AUC_viability: ACEA Biosciences xCELLigence Real-Time Cell Analysis on Estrogen Receptor Agonism for Viability (AID 2283782);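 further: continuous compound exposure with impedance area under curve over 80 h; hit means loss of impedance signal meaning reduced cell growth or viability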
# In short: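 T-47D human breast cells in phenol red-free RPMI1640 with 10% charcoal-stripped FBS were dosed with an 8-point 1:4 dilution series from 100 uM top final concentration, in duplicate. Impedance-based growth was followed for 80 h; AUC analysed versus DMSO.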
# [13] = target: Retinoic acid receptor alpha (Homo sapiens) (UniProt P10276); assay: ATG_DR5_RAR_CIS: Attagene CIS-FACTORIAL HepG2 Assay for human Retinoic Acid Receptor Alpha (RARE), DR5 submotif (AID 2282934; active means hit-call score of the fitted dose curve at least 0.9, where 1 is the maximum; inactive means score below 0.9); conditions: HepG2 Attagene cis-factorial RARE DR5 reporter, mRNA; actives raise or lower the signal
# Chain of Retinoic acid receptor alpha (Homo sapiens) (P10276 whole entry, looked up): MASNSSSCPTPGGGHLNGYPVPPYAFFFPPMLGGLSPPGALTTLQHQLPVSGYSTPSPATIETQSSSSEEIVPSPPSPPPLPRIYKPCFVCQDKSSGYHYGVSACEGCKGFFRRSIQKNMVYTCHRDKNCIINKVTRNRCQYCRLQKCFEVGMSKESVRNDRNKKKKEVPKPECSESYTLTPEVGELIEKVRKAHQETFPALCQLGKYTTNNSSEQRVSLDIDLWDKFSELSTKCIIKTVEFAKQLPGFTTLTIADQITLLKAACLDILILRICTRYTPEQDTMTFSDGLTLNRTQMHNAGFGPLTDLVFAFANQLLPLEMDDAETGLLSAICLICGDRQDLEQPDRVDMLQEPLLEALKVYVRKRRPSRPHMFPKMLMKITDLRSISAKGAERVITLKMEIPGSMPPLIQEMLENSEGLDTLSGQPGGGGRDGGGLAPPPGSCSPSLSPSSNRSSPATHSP
# In short: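 HepG2 cells transiently transfected with multiplexed reporter units under cis (DR5 RARE) promoters, so endogenous transcription factor activity is measured. After 24 h compound exposure, reporter mRNA is quantified by RT-PCR with fluorescent labelling and capillary electrophoresis; bidirectional fitting versus DMSO.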
# [14] = ATG_M_19_TRANS: Attagene TRANS-FACTORIAL HepG2 Assay for M19 Transcription Factor (Internal Marker) (AID 2282974); conditions: HepG2 Attagene TRANS-FACTORIAL M19 internal marker reporter
# In short: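 Cells: human HepG2, transiently transfected with multiplexed reporter transcription units. Exposure: 24 h. Detection: RT-PCR of reporter mRNA with capillary electrophoresis. Analysis: gain-of-signal vs DMSO.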
# [15] = ATG_XTT_Cytotoxicity: Cytotoxicity Assessment in the Attagene TRANS-FACTORIAL HepG2 Assay (AID 2283584)
# In short: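 Viability endpoint from XTT after 24 h chemical exposure of reporter-transfected human HepG2 liver cells; signal loss fitted relative to DMSO negative control.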
# [16] = ATG_GAL4_TRANS: Attagene TRANS-FACTORIAL HepG2 Assay for GAL4 (Internal Marker) (AID 2282976); conditions: HepG2 Attagene TRANS GAL4 internal marker reporter
# In short: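 In transfected human HepG2 liver cells dosed 24 h, GAL4 reporter mRNA serves as a baseline marker. Detection by RT-PCR with fluorescent capillary electrophoresis, activity fitted upward relative to DMSO.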
# [17] = TOX21_p53_BLA_p2_viability: Viability Assessment in the Tox21 HCT-116 p53 Agonism Beta-lactamase Assay, Phase 2 (AID 2283591);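 further: compound exposure lasted 16 h at 37 °C; actives lower the ATP signal meaning cytotoxicity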
# In short: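 HCT-116 p53-bla cells (4000/well) rested 5 h at 37C, then received compounds in DMSO (217-fold dilution) for 16 h at 37C, 5% CO2. After the CCF4 read, CellTiter-Glo was added; ATP luminescence was read after 30 min at room temperature.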
# [18] = TOX21_p53_BLA_p3_viability: Viability Assessment in the Tox21 HCT-116 p53 Agonism Beta-lactamase Assay, Phase 3 (AID 2283593);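 further: cells exposed to compound for 16 h before reading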
# In short: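 HCT-116 cells (4000/well) rested 5 h at 37C, then got DMSO compounds by pin tool (217-fold dilution) for 16 h at 37C, 5% CO2. After the bla read, CellTiter-Glo was added and luminescence read at 30 min, room temperature.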
# [19] = TOX21_p53_BLA_p4_viability: Viability Assessment in the Tox21 HCT-116 p53 Agonism Beta-lactamase Assay, Phase 4 (AID 2283597);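 further: hits lower the luminescence signal meaning cytotoxicity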
# In short: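 Following a 16 h exposure at 37C, the treated HCT116 wells were first read for the FRET ratio. They were then lysed with CellTiter-Glo, and ATP luminescence was recorded after 30 min at room temperature.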
# [20] = target: human RAR-related Orphan Receptor gamma (RORg), RORC (gene 6097) (UniProt P51449); assay: ATG_RORg_TRANS: Attagene TRANS-FACTORIAL HepG2 Assay for human RAR-related Orphan Receptor gamma (RORg) (AID 2283011)
# Chain of human RAR-related Orphan Receptor gamma (RORg), RORC (gene 6097) (P51449 whole entry, looked up, the tested form may be a part): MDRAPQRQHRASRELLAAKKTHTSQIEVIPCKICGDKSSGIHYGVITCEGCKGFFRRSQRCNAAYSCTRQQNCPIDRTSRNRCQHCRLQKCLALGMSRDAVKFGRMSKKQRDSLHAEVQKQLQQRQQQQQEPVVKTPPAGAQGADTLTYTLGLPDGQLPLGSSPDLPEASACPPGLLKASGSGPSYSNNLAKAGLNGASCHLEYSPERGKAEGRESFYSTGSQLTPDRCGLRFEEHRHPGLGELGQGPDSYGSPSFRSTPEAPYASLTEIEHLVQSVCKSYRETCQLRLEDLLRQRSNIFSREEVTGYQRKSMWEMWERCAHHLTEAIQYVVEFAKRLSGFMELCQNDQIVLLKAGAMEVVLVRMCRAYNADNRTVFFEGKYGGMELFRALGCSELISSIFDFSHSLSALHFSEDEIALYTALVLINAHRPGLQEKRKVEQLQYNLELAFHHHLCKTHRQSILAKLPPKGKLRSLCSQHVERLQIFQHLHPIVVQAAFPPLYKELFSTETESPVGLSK
# In short: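 Reporter transcripts from a transfected RORg-GAL4 chimera in HepG2 cells were quantified 24 h after dosing by RT-PCR, 6-FAM labelling, HpaI digestion and capillary electrophoresis; increases over DMSO baseline were fitted.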
structure (smiles),measurement,setting,value
CNC(=O)Oc1cc(C)c(SC)c(C)c1,outcome,[1],inactive
same,AC50,[2],36.4 µM (active)
same,outcome,[3],inactive
same,outcome,[4],inactive
same,outcome,[5],inactive
same,outcome,[6],inactive
same,outcome,[7],inactive
same,outcome,[8],inactive
same,outcome,[9],inactive
same,outcome,[10],inactive
CCCCOP(=O)(O)OCCCC,outcome,[1],inactive
same,outcome,[2],inactive
same,outcome,[4],inactive
same,outcome,[11],inactive
same,outcome,[5],inactive
same,outcome,[7],inactive
same,AC50,[12],20.3 µM (active)
O=P1(NCCCl)OCCCN1CCCl (configuration not stated),outcome,[13],inactive
same,outcome,[14],inactive
same,outcome,[4],inactive
same,outcome,[5],inactive
same,outcome,[8],inactive
same,outcome,[15],inactive
same,outcome,[10],inactive
CC(C)c1ccc(O)cc1,outcome,[13],inactive
same,outcome,[2],inactive
same,outcome,[3],inactive
same,outcome,[4],inactive
same,outcome,[5],inactive
same,outcome,[6],inactive
same,outcome,[7],inactive
same,outcome,[8],inactive
same,outcome,[9],inactive
[N-]=[N+]=CC(=O)OC[C@H](N)C(=O)O,outcome,[13],inactive
same,outcome,[1],inactive
same,outcome,[16],inactive
same,outcome,[11],inactive
same,outcome,[5],inactive
same,outcome,[6],inactive
same,outcome,[7],inactive
same,outcome,[8],inactive
same,outcome,[9],inactive
same,outcome,[15],inactive
same,outcome,[17],inactive
same,outcome,[18],inactive
same,outcome,[19],inactive
same,outcome,[10],inactive
O=C(NCNC(=O)NC1C(=O)NC(=O)N1CO)NC1C(=O)NC(=O)N1CO (configuration not stated),outcome,[13],inactive
same,outcome,[1],inactive
same,outcome,[2],inactive
same,outcome,[7],inactive
same,outcome,[8],inactive
same,outcome,[20],inactive
same,outcome,[15],inactive
same,outcome,[19],inactive
C[N+](C)=CCl,outcome,[13],inactive
same,outcome,[16],inactive
same,outcome,[4],inactive
same,outcome,[8],inactive
c1cc(OCC2CO2)ccc1Cc1ccc(OCC2CO2)cc1 (configuration not stated),outcome,[13],inactive
same,AC50,[1],37.4 µM (active)
same,AC50,[2],51.5 µM (active)
same,outcome,[14],inactive
same,outcome,[4],inactive
same,outcome,[5],inactive
same,outcome,[20],inactive
same,outcome,[9],inactive
same,outcome,[17],inactive
same,AC50,[18],87.4 µM (active)
same,outcome,[18],inactive
same,outcome,[19],inactive
same,outcome,[10],inactive
C=C(Cl)CCl,outcome,[13],inactive
same,outcome,[2],inactive
same,outcome,[14],inactive
same,outcome,[16],inactive
same,outcome,[4],inactive
same,outcome,[11],inactive
same,outcome,[5],inactive
same,outcome,[8],inactive
same,outcome,[20],inactive
same,outcome,[9],inactive
same,outcome,[19],inactive
CC(C)(c1cc(Cl)c(O)c(Cl)c1)c1cc(Cl)c(O)c(Cl)c1,outcome,[2],inactive
same,outcome,[14],inactive
same,outcome,[4],inactive
same,outcome,[5],inactive
same,AC50,[6],52.1 µM (active)
same,outcome,[7],inactive
same,outcome,[9],inactive
same,outcome,[15],inactive
same,AC50,[17],46.1 µM (active) and 33.1 µM (active)
same,AC50,[18],65.5 µM (active)
same,outcome,[18],inactive
same,AC50,[19],62.3 µM (active)
same,outcome,[19],inactive
CCOC(=O)COc1ccc(Cl)cc1Cl,outcome,[13],inactive
same,outcome,[3],inactive
same,outcome,[16],inactive
same,outcome,[4],inactive
same,outcome,[7],inactive
same,outcome,[15],inactive
same,outcome,[17],inactive
same,outcome,[18],inactive
same,outcome,[10],inactive
Cl/C=C\CCl,outcome,[13],inactive
same,outcome,[2],inactive
same,outcome,[14],inactive
same,outcome,[16],inactive
same,outcome,[4],inactive
same,outcome,[6],inactive
same,outcome,[7],inactive
same,outcome,[20],inactive
same,outcome,[9],inactive
same,outcome,[12],inactive
same,outcome,[10],inactive
O=[N+]([O-])c1ccc(Cl)cc1,outcome,[14],inactive
same,outcome,[4],inactive
same,outcome,[5],inactive
same,outcome,[6],inactive
same,outcome,[20],inactive
same,outcome,[9],inactive
same,outcome,[17],inactive
same,outcome,[18],inactive
same,outcome,[19],inactive
same,outcome,[12],inactive
same,outcome,[10],inactive
